Experimental data: the supplement of paper PMC7156485
± gives the standard deviation of the averaged measurements.

What was measured:
Settings in all cases: concentration: 10 µM; 24 h
HCC1569 [1] = assay: cell number relative to DMSO (% of DMSO); higher = more cells (less growth inhibition / toxicity)
How it was run: (§1)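 Cells were seeded at 800 per well in 384-well plates with RPMI containing 10% FBS; both HCC1569 and TDF lines were used. Compounds were added at 10 µM for 24 h at 37 °C, in triplicate, before fixation in 3.7% formaldehyde and staining with a rabbit anti-H1.0 antibody, an AlexaFluor 647 secondary and DAPI. H1.0 nuclear intensity or cell number is reported as percent of the plate control using the median of replicates, and HCC1569 values were smoothed for positional effects.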

TDF [2] = assay: as above
How it was run: as §1

TDF [3] = assay: H1.0 immunofluorescence intensity relative to DMSO (% of DMSO); higher = stronger H1.0 induction, active = 120 or more
How it was run: as §1

HCC1569 [4] = assay: H1.0 immunofluorescence intensity relative to DMSO (% of DMSO); higher = stronger H1.0 induction, active = 140 or more
How it was run: as §1
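Wherever H1.0 immunofluorescence intensity relative to DMSO is given: TDF is a line of transformed human dermal fibroblasts of mesenchymal origin.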
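Wherever cell number relative to DMSO is given: TDF denotes transformed human dermal fibroblasts of mesenchymal origin.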

SMILES | cell number (HCC1569 [1]) | cell number (TDF [2]) | H1.0 immunofluorescence intensity (TDF [3]) | H1.0 immunofluorescence intensity (HCC1569 [4])
CC1(C(=O)O)CCC2(C)CCC3(C)C(=CC(=O)C4C5(C)CCC(O)C(C)(C)C5CCC43C)C2C1 (stereo not given) | 102 | 108 | 98.4 (inactive) | 84.4 (inactive)
CCCCC=CCCCCCCCC(=O)O [9(Z)-Tetradecenoic acid] | 98.2 | 105 | 104 (inactive) | 99.8 (inactive)
CCC(=O)c1ccc2c(c1)N(CCCN(C)C)c1ccccc1S2.Cl [Propionylpromazine hydrochloride] | 97.4 | 97.1 | 104 (inactive) | 117 (inactive)
COC1C(OC(N)=O)C(O)C(Oc2ccc3c(O)c(NC(=O)c4ccc(O)c(CC=C(C)C)c4)c(=O)oc3c2C)OC1(C)C.[Na+] (stereo not given) [Novobiocin.Na] | 103 | 112 | 95.7 (inactive) | 103 (inactive)
O=C(Nc1ccc(N2CCOCC2)c(S(=O)(=O)Nc2ccccc2Cl)c1)c1ccncc1 [Chk2 Inhibitor] | 98.5 | 110 | 87.3 (inactive) | 99.5 (inactive)
CCN(CCO)CCCC(C)Nc1ccnc2cc(Cl)ccc12.O=S(=O)(O)O (stereo not given) | 99 | 91.2 | 102 (inactive) | 95.7 (inactive)
O=C(C=Cc1ccc(O)c(O)c1)OCCc1ccccc1 | 74.8 ± 3.7 | 85.77 ± 0.57 | 93.1 (inactive) | 113 (inactive)
COC(C)(C)CCCC(C)CC=CC(C)=CC(=O)O (stereo not given) [Methoprene acid] | 104 | 91.9 | 98 (inactive) | 94.6 (inactive)
CCCCCC=CC=CC(O)CCCCCCCC(=O)O (racemic) | 103 | 96.8 | 103 (inactive) | 97 (inactive)
CCC1=C(C)CN(C(=O)NCCc2ccc(S(=O)(=O)NC(=O)NC3CCC(C)CC3)cc2)C1=O (stereo not given) [Glimepiride] | 102 | 111 | 93.1 (inactive) | 106 (inactive)
CCCn1c(=O)c2[nH]c(-c3ccc(S(=O)(=O)O)cc3)nc2n(CCC)c1=O [1,3-Dipropyl-8-p-sulfophenylxanthine] | 104 | 106 | 90.4 (inactive) | 92.6 (inactive)
CN1CCN(c2c(F)cc3c(=O)c(C(=O)O)cn(CCF)c3c2F)CC1 [Fleroxacin] | 101 | 87.2 | 102 (inactive) | 112 (inactive)
Cn1c(NCCN(CCO)CCCc2ccc([N+](=O)[O-])cc2)cc(=O)n(C)c1=O [Nifekalant] | 101 | 99.4 | 96.3 (inactive) | 100 (inactive)
CCCCCCCCCCCCCC(=O)NC(C)C(O)c1ccccc1 [D-erythro MAPP] | 104 | 99.8 | 100 (inactive) | 94.7 (inactive)
CCCCCC=CCC1OC1C(O)C=CCC=CCCCC(=O)O (stereo not given) [Hepoxilin B3] | 102 | 95 | 95.2 (inactive) | 93.1 (inactive)
Cc1ccc(-c2nn(C(C)(C)C)c3ncnc(N)c23)cc1 | 69.8 | 109 | 94.8 (inactive) | 188 (active)
CCCCCC=CCC=CCC=CCC=CCCCC(=O)OC(CO)COC(=O)CCCCCCCCCCCCCCCCC (stereo not given) [1-Stearoyl-2-arachidonoyl-glycerol] | 100 | 104 | 98.4 (inactive) | 98 (inactive)
CC(C=CC1=C(C)CCCC1(C)C)=CC=CC(C)=CC(=O)Nc1ccc(O)cc1 [Fenretinide] | 51.1 | 106 | 97.8 (inactive) | 181 (active)
CCCCCC=CCC=CC=CC=CC(SCC(N)C(=O)NCC(=O)O)C(O)CCCC(=O)O (stereo not given) [Leukotriene D4] | 106 | 99.8 | 92.1 (inactive) | 97.3 (inactive)
CC(CN1c2ccccc2Sc2ccccc21)N(C)C.Cl (stereo not given) [Promethazine hydrochloride] | 105 | 96.9 | 109 (inactive) | 106 (inactive)
CC1(NC(=O)CBr)CCC(C(C)(C)NCC(O)COc2cccc3[nH]ccc23)CC1 (racemic) | 95.8 | 98.3 | 93.2 (inactive) | 103 (inactive)
COc1ccc2c(c1)c(CC(=O)O)c(C)n2Cc1ccc(F)cc1 [1-(4-Fluorobenzyl)-5-methoxy-2-methylindole-3-acetic acid] | 101 | 95.2 | 95.4 (inactive) | 85.5 (inactive)
CCCCCCCCCCCCCCCC(O)C(CO)NC(C)=O (stereo not given) [C2 Dihydroceramide] | 104 | 114 | 99.1 (inactive) | 97 (inactive)
Cc1nc2ccccn2c(=O)c1CCN1CCC(C(=O)c2ccc(F)cc2)CC1 [Pirenperone] | 99.5 | 100 | 96.5 (inactive) | 103 (inactive)
Nc1nccc(-c2c(-c3ccc(F)cc3)ncn2C2CCNCC2)n1 | 84.5 | 89.4 | 88.6 (inactive) | 143 (active)

SMILES | cell number (HCC1569 [1]) | cell number (TDF [2]) | H1.0 immunofluorescence intensity (TDF [3]) | H1.0 immunofluorescence intensity (HCC1569 [4])
CC(C)(O)CCC(O)C(C)(O)C1CCC2(O)C3=CC(=O)C4CC(O)C(O)CC4(C)C3CCC12C (stereo not given) | 102 | 97 | 102 (inactive) | 94.8 (inactive)
COC(=O)C1C(O)CCC2CN3CCc4c([nH]c5ccccc45)C3CC21.Cl (stereo not given) [Yohimbine hydrochloride] | 99.8 | 113 | 93.8 (inactive) | 107 (inactive)
CCCCNc1ccc(C(=O)OCCN(C)C)cc1.Cl [Tetracaine hydrochloride] | 100 | 101 | 102 (inactive) | 95.8 (inactive)
COc1cc(C(=O)OCCC[NH+]2CCC[NH+](CCCOC(=O)c3cc(OC)c(OC)c(OC)c3)CC2)cc(OC)c1OC.[Cl-].[Cl-] [Dilazep hydrochloride] | 94.8 | 90.1 | 108 (inactive) | 107 (inactive)
O=c1[nH]c2cc(Cl)ccc2c(O)c1-c1cccc(Oc2ccccc2)c1 | 108 | 94.2 | 91.7 (inactive) | 88.2 (inactive)
CCN(CC)CCNC(=O)c1ccc(NC(C)=O)cc1.Cl [N-Acetylprocainamide hydrochloride] | 104 | 110 | 105 (inactive) | 116 (inactive)
CCN1CCCC1CNC(=O)c1c(O)c(Cl)cc(Cl)c1OC (stereo not drawn) [S(-)-Raclopride] | 102 | 97.5 | 95.7 (inactive) | 104 (inactive)
CC(=O)N1CCN(c2ccc(OCC3COC(Cn4ccnc4)(c4ccc(Cl)cc4Cl)O3)cc2)CC1 (stereo not given) [Ketoconazole] | 85.7 ± 11 | 97.3 ± 15 | 101 (inactive) | 118 (inactive)
O=C1Nc2ccc(Cl)cc2C(C#CC2CC2)(C(F)(F)F)O1 (stereo not given) [Efavirenz] | 101 | 98.5 | 97.6 (inactive) | 111 (inactive)
N#Cc1c(NC(=O)c2cccc3ccccc23)sc2c1CCCC2 [JNK Inhibitor IX] | 62.6 | 9.56 | 163 (active) | 170 (active)
COc1cccc(/C=N/CC/N=C/c2cccc(OC)c2[O-])c1[O-].[Cl-].[Mn+2] | 99.1 | 98.1 | 99.4 (inactive) | 108 (inactive)
Cc1ccc(C(=CCN2CCCC2)c2ccccn2)cc1.Cl [Trans-triprolidine.HCl] | 100 | 95.5 | 99 (inactive) | 110 (inactive)
O=C(O)CCCC=CCC1C(O)CC(O)C1C=CC(O)COc1cccc(Cl)c1.[Na] (stereo not given) | 99.8 | 98.7 | 96.8 (inactive) | 92.6 (inactive)
CCCCCCCCC=CCCCCCCCC(=O)O [9(Z)-Octadecenoic acid] | 104 | 97.1 | 97.5 (inactive) | 103 (inactive)
CCCOc1ccccc1-c1nc2[nH][nH]nc-2c(=O)n1 [Zaprinast] | 100.3 ± 0.47 | 113 ± 8.6 | 99.1 (inactive) | 104 (inactive)
COCCCCCCCCCCCC(=O)O [12-Methoxydodecanoic acid] | 101 ± 1.2 | 95.9 ± 11 | 95.5 (inactive) | 98.5 (inactive)
COc1cc2oc(=O)ccc2cc1O [Isoscopoletine] | 105 | 92.4 | 102 (inactive) | 89.1 (inactive)
CC(C)CC(NC(=O)C(O)C(N)Cc1ccccc1)C(=O)O.Cl (stereo not given) [Bestatin hydrochloride] | 101 | 104 | 96.3 (inactive) | 99.6 (inactive)
CCOC(=O)CN1C(=O)c2ccc3c4c(ccc(c24)C1=O)C(=O)N(CC(=O)OCC)C3=O | 104 | 105 | 89.7 (inactive) | 100 (inactive)
Cc1ccc(S(=O)(=O)N2c3ccccc3Oc3ccccc32)cc1 [10-[(4-methylphenyl)sulfonyl]-10H-phenoxazine] | 53.5 | 11.3 | 161 (active) | 154 (active)
CN1CCc2cccc3c2C1Cc1ccc(O)c(O)c1-3.Cl (stereo not given) [Apomorphine hydrochloride hemihydrate] | 89.9 | 87.9 | 94.8 (inactive) | 99.6 (inactive)
O=C(NCCO[N+](=O)[O-])c1cccnc1 [Nicorandil] | 102 | 96.3 | 91.5 (inactive) | 107 (inactive)
COc1c(OCCCCN2CCN(C)CC2)cc(O)c2c(=O)cc(-c3ccccc3)oc12 | 25.3 | 34.9 | 133 (active) | 119 (inactive)
O=c1oc2cc(O)ccc2c2oc3cc(O)ccc3c12 [Coumestrol] | 99.9 | 91.8 | 97.6 (inactive) | 94.6 (inactive)
O=S(=O)(O)C1CCNCC1 [Piperidine-4-sulphonic acid] | 92.6 | 101 | 89 (inactive) | 122 (inactive)
